Potency data for eight compounds are collected here from PubChem BioAssay (Tox21).

Test [1] is described as follows: Nuclear factor erythroid 2-related factor 2/antioxidant responsive element (Nrf2/ARE) small molecule agonists: qHTS cell viability counter screen in human keratinocytes (AID 1919968; active means well fitted curve in the direction sought with a large enough effect in the repeat runs; an effect the other way counts as inactive or inconclusive; further: nearly all actives have a fitted effect of over 55% in size). The method in brief:
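Parallel cytotoxicity read: KeratinoSens HaCaT cells, compound treatment 23 h, viability by CellTiter-Fluor fluorescence 1 h post-reagent.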
For orientation: Quantitative high-throughput screening tests each substance at several concentrations.

The nature of test [2]: Nuclear factor erythroid 2-related factor 2/antioxidant responsive element (Nrf2/ARE) small molecule agonists: luciferase reporter gene qHTS assay in human keratinocytes (AID 1919969). Further: nearly all actives have a fitted effect of over 35% in size. Further: potency means the concentration at half of the fitted maximal effect. For orientation: Reporter assays use an easily measured gene product as a stand-in for the process of interest.
The target of test [3] is Gonadotropin-releasing hormone receptor (Homo sapiens) (UniProt P30968). Kind of test: Human gonadotropin-releasing hormone receptor (GnRHR) small molecule agonists, calcium flux assay in GnRHR-HEK293 cells (AID 1920063). Further: nearly all actives have a fitted effect of over 35% in size. The method in brief: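 Calcium flux, agonist mode, human GnRHR stably integrated in HEK293; dye 1 h at 37 C before compound; Ex/Em=480/540 kinetic read, 3 min; 15 concentrations, triplicate.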
Chain of Gonadotropin-releasing hormone receptor (Homo sapiens) (P30968 whole entry, looked up): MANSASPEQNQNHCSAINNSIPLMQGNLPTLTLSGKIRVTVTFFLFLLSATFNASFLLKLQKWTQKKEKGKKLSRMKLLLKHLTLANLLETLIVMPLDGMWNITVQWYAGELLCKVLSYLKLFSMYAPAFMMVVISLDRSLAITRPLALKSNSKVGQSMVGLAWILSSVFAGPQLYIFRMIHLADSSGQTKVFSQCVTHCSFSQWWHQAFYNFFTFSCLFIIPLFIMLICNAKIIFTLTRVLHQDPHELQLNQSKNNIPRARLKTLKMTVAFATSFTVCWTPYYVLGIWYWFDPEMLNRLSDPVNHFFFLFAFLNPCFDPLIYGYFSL
(In general: Calcium assays in cells follow changes in intracellular calcium, usually with a dye or a luminescent sensor.)

Test [4] addresses KiSS-1 receptor (Homo sapiens) (UniProt Q969F8). Kind of test: Human kisspeptin (KISS1R) small molecule agonists, calcium flux assay in KISS1R-HEK293 cells (AID 1920064; active means well fitted curve in the direction sought with a large enough effect in the repeat runs; an effect the other way counts as inactive or inconclusive). The method in brief:
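Triplicate 15-concentration series were applied to dye-loaded human KISS1R HEK293 cells, and agonist-evoked calcium fluorescence was captured for 3 min.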

Test [5] can be described thus: G protein-coupled receptor (GPCR) small molecule agonists, calcium flux assay: HEK293 wild type cell line counter screen (AID 1920065). A digest of the protocol:
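Non-specific calcium responders were flagged by adding DMSO-dissolved compounds to dye-loaded cells and reading 480/540 nm fluorescence each second for 3 min; ATP served as positive control.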

Test [6] is described as follows: p53 small molecule agonists, cell-based qHTS assay with human liver microsomes (AID 1963577).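 Further: p53 response element beta-lactamase reporter cells with liver microsomes plus NADPH.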 A digest of the protocol: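 Metabolically competent format: test substances, human liver microsomes and NADPH (both 0.5 mg/mL final) incubated with p53RE-bla cells 16 h at 37 C. Beta-lactamase reporter signal then quantified by fluorescence.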
Test [7] in a line: p53 small molecule agonists, cell-based qHTS assay with rat liver microsomes (AID 1963578). A digest of the protocol:
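Each plate received p53RE-bla cells, then compound, then rat liver microsomes and NADPH (both 0.5 mg/mL final). Plates were held 16 h at 37 C, and beta-lactamase activity was detected with LiveBLAzer over 2 h.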

A short description of test [8]: p53 small molecule agonists, cell-based qHTS assay with human liver microsomes: qHTS cell viability counter screen (AID 1963579). Further: nearly all actives have a fitted effect of over 45% in size. A digest of the protocol: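 Tox21 library compounds, delivered from DMSO stocks, were tested on p53RE-bla cells together with 0.5 mg/mL human liver microsomes and 0.5 mg/mL NADPH (final) over 16 h at 37 C; CellTiter-Glo luminescence served as the cytotoxicity measure.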

A short description of test [9]: p53 small molecule agonists, cell-based qHTS assay with rat liver microsomes: qHTS cell viability counter screen (AID 1963580). Further: nearly all actives have a fitted effect of over 45% in size. A digest of the protocol: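 After the beta-lactamase ratio was read, CellTiter-Glo was added to the same wells and luminescence measured at 30 min; cells had been treated 16 h at 37 C with compounds, rat liver microsomes and NADPH (0.5 mg/mL final each).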

A short description of test [10]: p53 small molecule agonists, cell-based qHTS assay: qHTS cell viability counter screen (AID 1963581). Further: nearly all actives have a fitted effect of over 45% in size. The method in brief:
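Multiplexed with the reporter read, a CellTiter-Glo step (30 min, room temperature) gauges ATP-based viability of HCT-116 p53RE-bla cells after 16 h compound incubation at 37 C.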

Test [11] in a line: p53 small molecule agonists, cell-based qHTS assay (AID 1963582; active means well fitted activation curve with a large enough effect in the signal ratio in the repeat runs, not every such curve was filed as active; the % refers to the signal ratio). The method in brief:
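Beta-lactamase reporter cells (p53RE-bla) treated with compounds for 16 h at 37 C; FRET substrate, 2 h, room temperature; fluorescence intensity.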

Test [12] concerns the target 5-hydroxytryptamine receptor 2A (Homo sapiens) (UniProt P28223). Kind of test: 5-hydroxytryptamine receptor 2A (HTR2A) small molecule antagonists, cell-based qHTS assay (AID 1963586). Further: nearly all actives have a fitted effect of over 45% in size. The method in brief:
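CHO cells stably expressing human HTR2A were plated for 18 h at 37 C, then loaded with calcium dye for 1 h. Compounds were preincubated 5 min at room temperature before DOI (4 nM solution) was added. Kinetic fluorescence was read for 3 min.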

Test [13] shares this target. Kind of test: 5-hydroxytryptamine receptor 2A (HTR2A) small molecule agonists, cell-based qHTS assay (AID 1963587). Further: nearly all actives have a fitted effect of over 30% in size. A digest of the protocol:
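CHO cells stably expressing human HTR2A, plated 18 h, loaded with calcium dye 1 h at 37 C. Agonist mode: compounds added and intracellular calcium fluorescence recorded kinetically for 2 min at 1 sec intervals.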

The target of test [14] is Muscarinic acetylcholine receptor M1 (Homo sapiens) (UniProt P11229). Kind of test: Cholinergic receptor muscarinic 1 (CHRM1) small molecule antagonists, cell-based qHTS assay (AID 1963588). Further: nearly all actives have a fitted effect of over 40% in size. Further: potency means the concentration at half of the fitted maximal effect. The method in brief: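 Compounds were tested at 15 concentrations in three independent runs. Dye-loaded CHRM1-CHO cells were exposed 5 min at room temperature before stimulation by acetylcholine added at 50nM. Intracellular calcium was read kinetically on FDSS for 3 min.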
Chain of Muscarinic acetylcholine receptor M1 (Homo sapiens) (P11229 whole entry, looked up): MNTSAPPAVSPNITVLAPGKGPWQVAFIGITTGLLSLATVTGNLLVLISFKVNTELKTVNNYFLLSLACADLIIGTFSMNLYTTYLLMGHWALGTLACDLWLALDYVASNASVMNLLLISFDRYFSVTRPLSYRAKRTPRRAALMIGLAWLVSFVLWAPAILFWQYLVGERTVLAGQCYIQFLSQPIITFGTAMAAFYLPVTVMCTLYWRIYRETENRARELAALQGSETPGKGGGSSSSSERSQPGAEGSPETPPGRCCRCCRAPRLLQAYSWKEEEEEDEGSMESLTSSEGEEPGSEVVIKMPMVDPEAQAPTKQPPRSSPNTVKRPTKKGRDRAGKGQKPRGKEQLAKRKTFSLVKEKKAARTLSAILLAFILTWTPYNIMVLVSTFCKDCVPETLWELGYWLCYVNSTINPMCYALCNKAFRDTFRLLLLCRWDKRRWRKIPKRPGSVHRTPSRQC

The target is the same in test [15]. Kind of test: Cholinergic receptor muscarinic 1 (CHRM1) small molecule agonists, cell-based qHTS assay (AID 1963589). Further: nearly all actives have a fitted effect of over 35% in size. The method in brief: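 qHTS, 15-point titration, 3 independent runs: compounds pin-transferred onto dye-loaded CHRM1-CHO cells (human M1), calcium fluorescence followed every second to detect agonism.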
Test [16] in a line: cAMP Responsive Elements (CRE) small molecule antagonists, cell-based qHTS assay (AID 1963591; active means well fitted inhibition curve with a large enough effect in the signal ratio in the repeat runs, not every such curve was filed as active; the % refers to the signal ratio). The method in brief:
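Fluorescence intensity from cleaved LiveBLAzer B/G substrate (2 h, room temperature) quantified CRE-bla activity in HEK 293T cells exposed 3 h to compound with 0.25 uM final NKH477.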

The target of test [17] is Beta-2 adrenergic receptor (Homo sapiens) (UniProt P07550). Kind of test: Adrenergic beta2 receptor (ADRB2) small molecule antagonists, cell-based qHTS assay (AID 1963592). Further: series mostly up to about 92 µM; nearly all actives have a fitted effect of over 50% in size. A digest of the protocol:
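Assay format: CHO-ADRB2 cells, 18-20hr seeding at 37C/5% CO2, then compound plus 1nM isoproterenol agonist mix for 0.5hr RT. Homogeneous time-resolved fluorescence cAMP detection after 1hr, expressed as 665/615 nm ratio.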

Test [18] concerns the target D(2) dopamine receptor (Homo sapiens) (UniProt P14416). Kind of test: Dopamine D2 receptor (DRD2) small molecule agonists, cell-based qHTS assay (AID 1963594). Further: nearly all actives have a fitted effect of over 35% in size. A digest of the protocol: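 HEK293 cells stably expressing human DRD2, pre-treated with PDE inhibitor Ro20-1724 (0.1 mM final) and compound 10 min at room temperature, then stimulated with NKH477 (200nM […]) for 30 min. cAMP read by HTRF (665/620 nm).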

Test [19] has the same target. Kind of test: Dopamine D2 receptor (DRD2) small molecule antagonists, cell-based qHTS assay (AID 1963595; active means well fitted inhibition curve with a large enough effect in the signal ratio in the repeat runs, with a control signal flat; the % refers to the signal ratio). A digest of the protocol: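 Human DRD2 antagonist qHTS measuring cAMP by HTRF. The cells are exposed to compound for 10 min, then to NKH477 (200 nM) and quinpirole (12 nM) for 30 min at RT, with Ro20-1724 (0.1 mM) present throughout.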
Test [20] in a line: cAMP Responsive Elements (CRE) small molecule agonists, cell-based qHTS assay (AID 1963590). The method in brief:
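Quantitative HTS for CRE agonists: HEK 293T CRE-bla cells, overnight plating, 3 h compound incubation at 37 C/5% CO2, then 2 h room-temperature LiveBLAzer B/G FRET substrate loading.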

Where “and” joins values, the source holds several entries; their conditions need not be identical. Equal entries are not always repeated. Records with an inconclusive call do not appear. Where a structure was tested more than once in an assay, its records may differ in their call. Calls of active or inactive are those of the source. Unless noted, the call rests on the fitted dose curve.

Chain of Beta-2 adrenergic receptor (Homo sapiens) (P07550 whole entry, looked up): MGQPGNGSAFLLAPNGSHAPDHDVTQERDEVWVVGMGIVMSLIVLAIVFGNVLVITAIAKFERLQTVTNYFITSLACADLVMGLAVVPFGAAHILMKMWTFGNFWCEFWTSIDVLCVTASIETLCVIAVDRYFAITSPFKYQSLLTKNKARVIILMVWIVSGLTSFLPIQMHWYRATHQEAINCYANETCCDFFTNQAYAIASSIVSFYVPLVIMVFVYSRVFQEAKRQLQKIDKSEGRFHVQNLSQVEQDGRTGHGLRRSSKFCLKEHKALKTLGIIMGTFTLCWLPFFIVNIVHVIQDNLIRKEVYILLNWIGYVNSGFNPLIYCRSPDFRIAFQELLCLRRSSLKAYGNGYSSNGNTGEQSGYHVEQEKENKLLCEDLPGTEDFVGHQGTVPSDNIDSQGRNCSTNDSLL
Chain of 5-hydroxytryptamine receptor 2A (Homo sapiens) (P28223 whole entry, looked up): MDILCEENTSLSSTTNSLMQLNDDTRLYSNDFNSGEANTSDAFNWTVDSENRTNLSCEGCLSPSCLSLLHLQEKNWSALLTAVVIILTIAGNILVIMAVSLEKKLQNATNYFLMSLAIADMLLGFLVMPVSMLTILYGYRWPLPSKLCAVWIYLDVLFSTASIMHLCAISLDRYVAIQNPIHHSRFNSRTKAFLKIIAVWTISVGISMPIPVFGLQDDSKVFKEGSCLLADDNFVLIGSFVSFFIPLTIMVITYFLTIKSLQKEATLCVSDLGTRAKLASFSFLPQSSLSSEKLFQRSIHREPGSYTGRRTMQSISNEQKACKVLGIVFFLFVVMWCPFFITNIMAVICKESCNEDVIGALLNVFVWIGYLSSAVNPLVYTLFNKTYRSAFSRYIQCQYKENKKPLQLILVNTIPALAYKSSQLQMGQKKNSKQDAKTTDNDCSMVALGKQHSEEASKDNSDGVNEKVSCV
Chain of KiSS-1 receptor (Homo sapiens) (Q969F8 whole entry, looked up): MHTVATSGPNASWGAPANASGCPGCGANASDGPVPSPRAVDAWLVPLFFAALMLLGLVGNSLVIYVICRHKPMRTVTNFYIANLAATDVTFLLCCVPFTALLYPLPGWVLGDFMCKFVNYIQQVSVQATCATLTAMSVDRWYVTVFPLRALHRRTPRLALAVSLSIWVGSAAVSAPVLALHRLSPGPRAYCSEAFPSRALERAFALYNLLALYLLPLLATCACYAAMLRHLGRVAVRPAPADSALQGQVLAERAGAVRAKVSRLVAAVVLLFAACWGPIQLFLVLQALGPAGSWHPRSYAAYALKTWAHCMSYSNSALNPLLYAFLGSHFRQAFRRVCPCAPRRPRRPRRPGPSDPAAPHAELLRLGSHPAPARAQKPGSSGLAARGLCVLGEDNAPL
Chain of D(2) dopamine receptor (Homo sapiens) (P14416 whole entry, looked up): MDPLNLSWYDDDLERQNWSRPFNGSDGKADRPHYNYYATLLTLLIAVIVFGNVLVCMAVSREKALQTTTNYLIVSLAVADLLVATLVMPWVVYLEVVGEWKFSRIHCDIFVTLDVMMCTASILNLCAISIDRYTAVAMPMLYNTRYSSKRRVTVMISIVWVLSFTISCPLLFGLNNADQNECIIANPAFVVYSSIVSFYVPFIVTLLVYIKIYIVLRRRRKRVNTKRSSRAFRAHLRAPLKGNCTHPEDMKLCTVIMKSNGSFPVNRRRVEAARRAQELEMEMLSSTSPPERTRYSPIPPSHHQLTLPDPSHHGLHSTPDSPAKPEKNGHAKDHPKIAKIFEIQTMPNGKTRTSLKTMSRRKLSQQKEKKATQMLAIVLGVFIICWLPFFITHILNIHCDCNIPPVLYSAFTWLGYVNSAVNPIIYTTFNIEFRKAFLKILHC

As to `COC(=O)c1ccccc1`, the Potency entry in test [1], in test [2], in [3], in test [4], in test [5] and in [6] was “inactive” each time. For the same compound, the Potency result in test [7], in test [8], in [9], in test [10], in test [11] and in [12] was “inactive” throughout. Further, the Potency result in [13], in [14], in test [15], in test [16], in test [17] and in [18] was “inactive” throughout. Also, the Potency entry in test [19] was “inactive”.

For the compound `O=C(OCC1CCC2OC2C1)C1CCC2OC2C1` (configuration not stated), the Potency result in [1], in test [2], in test [3], in test [4], in test [5] and in test [6] was “inactive” each time. For the same compound, the Potency entry in [7], in test [8], in test [9], in [10], in [11] and in test [12] was “inactive” in each case. In addition, the Potency result in test [13], in [14], in test [15], in test [20], in test [16] and in test [17] was “inactive” each time. Moreover, the Potency entry in test [18] and in test [19] was “inactive” each time.

In the case of `O=[N+]([O-])c1cc(C(F)(F)F)ccc1Cl`, the Potency result in [1], in test [2], in [3], in test [4], in test [5] and in test [6] was “inactive” each time. Further, the Potency result in test [7], in test [8], in [9], in test [10], in test [11] and in test [12] was “inactive” throughout. Also, the Potency entry in [13], in test [14], in test [15], in test [20], in test [17] and in test [19] was “inactive” in each case.

`Oc1ccc2ccccc2c1N=Nc1ccccc1`: the Potency result in [1], in test [3], in test [4], in test [5], in [6] and in test [7] was “inactive” throughout. The Potency result in test [8], in test [9], in test [10], in [11], in test [12] and in test [13] was “inactive” in each case. Besides, the Potency result in test [15], in [16], in test [17], in [18] and in [19] was “inactive” throughout. The Potency in [2] was 30.6 µM (active) and 21.7 µM (active); in test [14] it was 472 nM (active) and inactive.

In the case of `O=C1C(c2[nH]c3ccccc3c2O)=Nc2ccccc21`, the Potency entry in [1], in [2], in test [3], in test [4], in [5] and in test [6] was “inactive” throughout. In addition, the Potency entry in test [7], in test [8], in [9], in test [10], in [11] and in [12] was “inactive” in each case. Also, the Potency result in test [13], in test [14], in [15], in test [20], in test [17] and in test [18] was “inactive” throughout. In test [19], the Potency result is “inactive”.

As for `CCCCCCCCO`, the Potency entry in [1], in test [2], in [3], in test [4], in [5] and in [6] was “inactive” each time. Also, the Potency entry in test [7], in test [8], in test [9], in test [10], in test [11] and in test [12] was “inactive” throughout. Further, the Potency entry in test [13], in test [14], in test [15], in [20], in [16] and in test [18] was “inactive” in each case. Moreover, in [19], the Potency entry was “inactive”.

For `CCNC(=S)NCC`, the Potency entry in test [1], in [2], in test [3], in test [4], in test [5] and in test [6] was “inactive” each time. Besides, the Potency entry in [7], in test [8], in test [9], in test [10], in test [11] and in test [12] was “inactive” each time. Also, the Potency entry in test [13], in test [14], in [15], in [20], in test [17] and in [18] was “inactive” throughout. In test [19], the Potency entry was “inactive”.

With `CCCCC1(COC(=O)CCC(=O)O)C(=O)N(c2ccccc2)N(c2ccccc2)C1=O`, the Potency entry in test [1], in test [2], in test [3], in test [4], in test [5] and in test [6] was “inactive” each time. Besides, the Potency entry in [7], in [8], in test [9], in test [10], in test [11] and in [12] was “inactive” each time. Moreover, the Potency entry in test [13], in [14], in [15], in [20], in [16] and in [18] was “inactive” each time. For the same compound, in [19], the Potency result is “inactive”.
